Screening results from PubChem.
TDP1 cell noCPT = qHTS for Inhibitors of human tyrosyl-DNA phosphodiesterase 1 (TDP1): qHTS in cells in absence of CPT | AID 686978, 2013 | DT40 Tdp1-/- hTDP1 cells, no CPT, ATP luminescence, 48 h | Potency, µM (titrated, usually from 46.2 µM), usual class: inhibitors | 420,000 tested, 15% active; further: nearly all actives have a fitted effect of over 55% in size
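No-CPT arm: Tdp1-/-;hTDP1 DT40 cells (400/well) plus compounds, incubated ≥48 hr at 37 °C. Readout CellTiter-Glo luminescence.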
HT1080NT lethal = qHTS for induction of synthetic lethality in tumor cells producing 2HG: qHTS for the HT-1080-NT fibrosarcoma cell line. HT-1080-NT fibrosarcoma viability, CellTiter-Glo ATP luminescence, 48 h. Potency, µM (highest dose often 46.1 µM), most hits filed as cytotoxic. 360,000 tested, 1.6% active. AID 686970, 2013;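 further: NT is the 2HG producing partner of a matched IDH1 knockdown line; nearly all actives have a fitted effect of over 55% in size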
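Luminescent CellTiter-Glo readout after 48 hours of compound exposure at 37 degrees C defined viability of HT-1080-NT cells. Activity was normalized to DMSO wells and cell-free media wells; concentration-response curves were fitted and assigned curve classes.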
uPA surface inh = qHTS for Inhibitors of Cell Surface uPA Generation; cell surface uPA generation assay, qHTS; 330,000 tested, 0.31% active; Potency, µM (doses to about 38.3 µM), most hits filed as inhibitors; AID 540303, 2011; active means well fitted inhibition curve with a large enough effect; inconclusive means small, poorly fitted or top-dose-only effect; inactive means no such curve, though single readings can be large or run the other way; tested in mouse RAW 264.7 cells; further: nearly all actives have a fitted effect of over 55% in size
HT1080 IDH1KD tx = qHTS for induction of synthetic lethality in tumor cells producing 2HG: qHTS for the HT-1080-IDH1KD cell line. HT-1080 IDH1 knockdown viability, ATP luminescence, 48 h. Potency, µM (series often up to 46.1 µM), usual class: cytotoxic. 360,000 tested, 2% active
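After a 2 h attachment period, IDH1KD HT-1080 cells took pin-transferred compound for 48 h at 37 °C; ATP-based luminescence after 10 min room-temperature reagent incubation reported viability.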
DT40 TDP1 CPT = qHTS for Inhibitors of human tyrosyl-DNA phosphodiesterase 1 (TDP1): qHTS in cells in presence of CPT. chicken DT40 Tdp1-/-;hTDP1 cells + 20 nM CPT, ATP luminescence, 48 h. Potency, µM (doses to about 46.2 µM), most hits filed as inhibitors. 420,000 tested, 12% active. AID 686979, 2013; further: nearly all actives have a fitted effect of over 55% in size
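Chicken DT40 Tdp1-/- cells stably complemented with human TDP1 were seeded at 400 cells/well in medium containing 20 nM camptothecin, exposed to pin-transferred compounds, and grown at 37 °C for at least 48 hr. Viability was read as ATP luminescence.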
IL1B secr inh = qHTS for Inhibitors of Inflammasome Signaling: IL-1-beta AlphaLISA Primary Screen; 360,000 tested, 4.7% active; activity change, % at 57.5 µM; THP-1 LPS/ATP IL-1B secretion, AlphaLISA, 16 h; hits give low values; in the data active means activity change below about -50%; inconclusive means mostly about -30% to -49%
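Secreted IL-1B measured by AlphaLISA bead assay after 16 h compound exposure of THP-1 cells; compounds (final up to 57.5 uM) added 1 h before LPS (250 ng/mL) and ATP (1.25 mM) stimulation; lower signal means less secretion.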
Hits are given with their value; – = inactive; ? = inconclusive; · = no result shown. A selection: hits, their analogues and other compounds. The true share with any hit is near 19%. Unless noted, the call rests on the fitted dose curve; in most records, active means well fitted curve in the direction sought with a large enough effect; inconclusive means small, poorly fitted or top-dose-only effect, or another doubt; inactive means no such curve, though single readings can be large; an effect the other way counts as inactive or inconclusive.

SMILES	TDP1 cell noCPT	HT1080NT lethal	uPA surface inh	HT1080 IDH1KD tx	DT40 TDP1 CPT	IL1B secr inh
CCCCN(C)S(=O)(=O)c1cc(Br)cc2c1N(C(=O)C1CC1)CC2	3.7µM	–	–	–	8.2µM	–
NC(Cc1ccc(O)c([N+](=O)[O-])c1)C(=O)O (stereo not drawn)	–	–	–	–	–	–
Cc1cc(C)cc(NC(=O)C2CCN(S(=O)(=O)c3cccc(-c4noc(C)n4)c3)CC2)c1	21µM	·	·	·	16µM	·
CCN(Cc1ccncc1)C(=O)c1cc(COc2ccc(F)cc2Cl)on1	?	–	–	–	16µM	–
Nc1nc(SCC(=O)Nc2cccc([N+](=O)[O-])c2)n[nH]1	–	–	–	–	–	–
CCCCN(C=O)c1c(CC)nc2ccc(C(=O)NCCCN3CCCC3=O)cn12	–	–	·	–	–	–
COc1ccccc1NS(=O)(=O)c1cc(NC(=O)c2ccc(=O)[nH]c2)ccc1N1CCOCC1	16µM	–	–	–	?	–
O=C(O)CNC(=O)CC1S/C(=N/N=C/c2ccccc2O)NC1=O (stereo not drawn)	16µM	–	–	–	21µM	–
CSc1nc2ccccc2n1CC(=O)Nc1ccc(C)c(C)c1	?	–	–	–	?	–
O=C(c1cccc(S(=O)(=O)Nc2ccc(Br)cc2)c1)N1CCCC1	–	–	–	–	–	–
CC(C)C[C@H]1CN([C@@H](CC(C)C)CN2CCC[C@@H]2CN2C(=S)NC[C@@H]2Cc2ccc(O)cc2)C(=S)N1CC1CCCCC1	16.4µM	20.6µM	·	14.6µM	?	?
Cc1ccc(S(=O)(=O)CCC(=O)N(Cc2nnc(-c3ccc(Cl)cc3)o2)C2CC2)cc1	?	–	–	–	?	–
COC(=O)C1=C(C)N(CC2CC2)C(=O)N[C@H]1c1ccc(Br)cc1	?	–	–	–	23µM	–
Cc1ccc2c(=O)cc(C(=O)NCc3ccccc3)oc2c1	–	·	·	·	–	·
CCC(=O)Nc1nc(CC(=O)Nc2ccccc2)cs1	–	–	–	–	–	–
Cc1cccc(OCC(=O)NCc2ccccc2)c1	–	–	–	–	–	–
c1ccc(CN2CCN(c3nc4ccccc4n4cnnc34)CC2)cc1	?	–	–	–	13µM	–
Cc1ccc(CNC(=O)CS(=O)Cc2nc(-c3cccs3)oc2C)cc1 (stereo not drawn)	?	–	?	–	23µM	–
Cc1noc(/C=C/c2ccco2)c1S(=O)(=O)N1CCC(C(=O)N2CCc3ccccc3C2)CC1	18.4µM	–	–	–	20.6µM	?
CC(C)=C[C@@H]1C[C@H](C)[C@H]2CC[C@H](C)c3c(O)c(O)c(C)c1c32	?	–	–	–	21µM	–
COc1ccc(NC(=O)C2Cc3c(-c4cccc(F)c4)ccnc3O2)cc1 (stereo not drawn)	?	–	·	?	21µM	–
Cc1ccc(-c2nc(CS(=O)CC(=O)NCc3ccccc3)c(C)o2)cc1 (stereo not drawn)	–	–	–	–	–	–
COC(=O)C1=C(C(=O)OC)[C@@H]2N(C)c3ccccc3[C@@]23C[C@@H](C(=O)OC)N(C(=O)CC(C)C)C3=N1	?	–	–	–	?	–
CNc1snc(C)c1C(=O)OCC(=O)NCc1ccccc1OC	?	–	–	–	?	–
COC(=O)C1(C)NC(c2ccc(F)cc2)C2C(=O)N(c3ccc(C)cc3)C(=O)C21 (stereo not drawn)	–	–	–	–	–	–
SMILES	TDP1 cell noCPT	HT1080NT lethal	uPA surface inh	HT1080 IDH1KD tx	DT40 TDP1 CPT	IL1B secr inh
CCC(=O)c1ccc(OC(=O)Cc2ccc(OC)cc2)cc1	–	–	–	–	–	–
COc1ccccc1/C=N/NC(=S)NCc1ccco1	?	–	–	–	?	–
COc1ccc(CN2CCOc3ccc(CN4CCC(O)(c5cccnc5)CC4)cc3C2)c(C)c1C	16.4µM	·	·	·	?	·
CCN(Cc1ccncc1)C(=O)c1cc(COc2ccc(OC)cc2Cl)on1	?	–	–	–	16µM	–
COc1ccc(-c2nnc3sc(-c4cccs4)nn23)cc1OC	11µM	–	–	–	10µM	-52
CCOc1cc(N2CCOCC2)c(OCC)cc1NC(=O)c1nc2nc(C)cc(C)n2n1	23µM	–	–	–	?	–
COC(=O)c1ccccc1NC(=O)c1cc2sccc2n1C	–	–	·	–	–	–
OC(COCCOc1ccc(Br)cc1)CN1CCN(Cc2ccccc2)CC1 (stereo not drawn)	23.1µM	–	–	–	?	?
O=C(Nc1ccccc1OCc1cc(=O)n2ccccc2n1)c1ccccc1F	–	·	·	·	?	·
CCc1ccc(N2CCn3c2nc2c3c(=O)n(Cc3cccc(C)c3)c(=O)n2C)cc1	–	·	·	·	?	·
COc1ccc(Cl)cc1NC(=O)CSc1nnc(Cc2cccn2C)n1-c1ccc(F)cc1	?	?	–	–	25.9µM	–
O=C(CCN1C(=O)/C(=C/c2ccc(F)cc2)SC1=S)NNC(=O)c1cccnc1	9.2µM	–	–	–	?	–
Cn1nnc2c(N3CCCCC3)ncnc21	?	–	·	–	?	·
Cc1nc(C#N)c(N/N=C/c2c(F)cccc2Cl)o1	?	–	–	–	–	–
CCn1cc(C(=O)NCCc2ccccc2)c(=O)c2cc(S(=O)(=O)N3CCc4ccccc4C3)ccc21	20.6µM	·	·	·	?	·
O=C(/C=C/c1ccc(N2CCC(c3ccccc3)=N2)cc1)c1ccccc1	–	–	–	–	?	-94
CC(C)NC(=O)C1(C)CCCN1C(=O)c1ccc2c(c1)C(C)(C)CCC2(C)C (stereo not drawn)	3.7µM	–	·	–	4.6µM	–
O=C(/C=C/c1cccnc1)c1ccccc1O	?	–	–	–	?	–
CC[C@@H]1C/C=C\Cc2ccccc2[C@H](C(=O)C[C@H](O)CC(C)=O)OC1=O	–	–	–	–	–	–
CSc1ccccc1NC(=O)CCS(=O)(=O)c1nc(-c2ccc3c(c2)OCO3)cc(C(F)(F)F)n1	18.4µM	·	·	·	8.2µM	·
c1ccc2c(c1)CCN(c1nc3ccccc3n3cnnc13)C2	?	–	–	–	23µM	–
Cn1c(SCc2c(F)cccc2Cl)nc2c(c1=O)SCC2	?	–	–	–	–	-59
CN1CCN(C(=S)NC(=O)c2ccc(Br)cc2)CC1	5.2µM	–	–	–	?	–
